This is an account of results in PubChem BioAssay.

SMILES strings stand for the structures. Calls of active or inactive are those of the source.

Test [1] in a line: A549 cell viability effects, profiling panel, calcein-AM fluorescence, 48 h, basal (AID 1162). The following applies: higher = more signal.
Test [2] can be described thus: adipocyte viability effects, profiling panel, cell-based, 3T3-L1 adipocytes, calcein-AM fluorescence, 48 h, basal (AID 1163). To be noted: 3T3-L1 adipocytes viability, higher = more signal.
The nature of test [3]: HepG2 cell viability effects, profiling panel, calcein-AM fluorescence, 48 h, basal (AID 1164). To be noted: higher = more signal.
A short description of test [4]: MM1S cell viability effects, profiling panel, calcein-AM fluorescence, 48 h, basal (AID 1165).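 Also: viability of MM1S multiple myeloma cells under basal unstimulated conditions.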 The following applies: higher = more signal.
Test [5] is described as follows: basal RPMI8226 viability, no added stimulus, profiling panel, cell-based, calcein-AM fluorescence, 48 h, PK04 Diversity Set (AID 1166).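 Also: cells grown under basal conditions without added stimulus.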 To be noted: RPMI8226 myeloma viability, higher = more signal.
Test [6] can be described thus: basal HepG2 mitochondrial membrane potential changes, profiling panel, cell-based, JC-1 fluorescence, 24 h, 100 nL compound (AID 1167). The following applies: higher = more signal.
The nature of test [7]: basal 3T3-L1 adipocyte mitochondrial potential changes, profiling panel, cell-based, JC-1 fluorescence, 3T3-L1 adipocytes, 24 h, 100 nL compound (AID 1168). To be noted: JC-1 mitochondrial fluorescence, higher = more signal, called active from +8 up or from −8 down.
A short description of test [8]: basal RPMI8226 mitochondrial membrane potential changes, profiling panel, cell-based, JC-1 fluorescence, 24 h, 100 nL compound (AID 1169). To be noted: RPMI8226 myeloma, JC-1 mitochondrial potential fluorescence, higher = more signal.
Test [9] is described as follows: basal MM1S mitochondrial membrane potential changes, profiling panel, cell-based, JC-1 fluorescence, 24 h, 100 nL compound (AID 1170). The following applies: higher = more signal.
A short description of test [10]: A549 lung cancer cell viability effects, profiling panel, resazurin fluorescence, 24 h, PK04 Diversity Set (AID 1171). To be noted: higher = more signal, called active from +8 up or from −8 down. In general terms: Resazurin is reduced to fluorescent resorufin, in cell work by metabolically active cells.
Also: test concentration not given here.

Turning to `CC(C)C[C@@H]1NC(=O)[C@@H]2C[C@H](C(=O)NCCCC[N+](C)(C)C)[C@H](c3cccc(OCCO)c3)N2C1=O`, the z-score in test [1] was -0.316; in [2], -0.0337; in test [3] it was -0.75; in test [4], -1.3; in [5], -0.122; in [6] it was -1.16. Also, the z-score in test [7] is -0.915 (inactive); in test [8], 0.789; in [9], -0.132; in [10] it was -0.331 (inactive).
For the compound `Cc1ccc(N2C(=O)c3ccccc3[C@](C)(C(=O)NC(C)C)[C@@H]2c2ccc(CO)cc2)nc1`, the z-score is -0.465 in [1]; 0.92 in test [2]; -1.37 in test [3]; -1.03 in [4]; -1.35 in test [5]; -0.42 in test [6]. The z-score is -0.424 (inactive) in [7], -0.586 in test [8], 1.34 in [9] and 0.0095 (inactive) in [10].
Consider `C=C(COC)C(=O)CC[C@H](OC(=O)c1ccccc1-c1ccccc1C(=O)O)c1ccc(OCCO)cc1`, for which the z-score in test [1] is -0.127; in test [2], 1.06; in test [3] it was -0.626; in test [4] it was -1.85; in test [5], -0.385; in [6], -0.271. In addition, the z-score in test [7] was -0.328 (inactive); in test [8], -0.463; in test [9] it was 0.463; in test [10] it was -0.276 (inactive).
Regarding `C=CCC(OC(C)=O)[C@@H]1[C@@H](N(Cc2cc3ccccc3o2)C(=O)Cc2ccc(OC)cc2)c2cc(OCCCO)ccc2N1C(=O)c1ccc(-c2ccccc2)cc1` (stereo not given in full), the z-score in [1] was 0.328; in test [2] it was 1.05; in test [3], 0.228; in [4], -0.841; in test [5], -1.82; in [6], 3.42. For the same compound, the z-score in [7] is 0.182 (inactive); in test [8], -0.392; in test [9], 0.415; in test [10], -0.451 (inactive).
`O=C(N1CCOCC1)[C@@]1(CCS(=O)(=O)c2ccccc2)COC(c2ccc(OCCCO)cc2)=N1`: the z-score was 0.437 in test [1]; -1.09 in test [2]; -0.0333 in test [3]; 0.205 in test [4]; 0.108 in test [5]; -0.33 in [6]. Besides, the z-score in [7] is -0.4 (inactive); in [8], 0.238; in test [9], -0.659; in [10] it was 0.201 (inactive).
On to `COc1ccc(C(=O)Nc2ccc(CN3C(=O)[C@]4(O[C@H](CCn5cc([C@H](O)c6ccccc6)nn5)[C@@H]([Si](C)(C)c5ccc(OC)cc5)[C@@H]4C)c4ccccc43)cc2)cc1`, for which the z-score is -0.0731 in test [1]; -0.145 in [2]; -4.03 in test [3]; -2.67 in test [4]; -3.84 in test [5]; 1.48 in test [6]. In addition, the z-score in test [7] is 0.374 (inactive); in [8], -1.12; in [9], -2.36; in test [10] it was -1.64 (inactive).
`CC[C@@H]1[C@@H]2C3C(=O)N(CC)C(=O)C3CC(=O)[C@@H]2[C@H](c2ccc(C)cc2)N1S(=O)(=O)c1ccc(C)cc1` (stereo not given in full): the z-score is 0.63 in test [1]; 0.552 in test [2]; 0.769 in test [3]; -0.639 in test [4]; -1.6 in test [5]; 0.601 in test [6]. The z-score was 0.0417 (inactive) in test [7], -0.227 in [8], -1.59 in [9] and -0.195 (inactive) in test [10].
Turning to `CCCC=C(CCC)[C@@H](NC(=O)Cc1ccccc1)c1ccc(C(=O)OC)cc1`, the z-score is -0.988 in test [1]; -0.735 in test [2]; -0.512 in test [3]; -2.42 in test [4]; -0.513 in test [5]; -1.59 in test [6]. Besides, the z-score in test [7] is -1.7 (inactive); in test [8], -0.566; in test [9], -2.09; in test [10] it was -0.712 (inactive).
With `CCCCC(O)C1C=CC2C(=O)N(Cc3ccccc3)C(=O)C2N1n1cnnc1` (stereo not given), the z-score in test [1] is -1.15; in test [2], 0.845; in test [3] it was -0.189; in [4], 0.179; in test [5], -0.458; in test [6] it was 0.135. In addition, the z-score was -0.942 (inactive) in test [7], -0.874 in test [8], -1.26 in [9] and 0.164 (inactive) in test [10].
For the compound `COCCOC(=O)N1C(=O)[C@@]2(c3cc(C#CCC(C(=O)OC)C(=O)OC)ccc31)[C@H](c1ccc(OCCO)cc1)N1[C@H](c3ccccc3)[C@H](c3ccccc3)OC(=O)[C@H]1[C@@H]2C(N)=O`, the z-score in [1] is 0.462; in [2], 0.433; in [3] it was 0.322; in [4] it was -2.51; in test [5], -2.67; in [6], -0.0777. The z-score in [7] is 1.3 (inactive); in test [8] it was -0.72; in test [9], -0.0535; in [10] it was 1.18 (inactive).
`COCCOC(=O)N1C(=O)[C@@]2(c3ccccc31)[C@H](c1ccc(OCCO)cc1)N1[C@H](c3ccccc3)[C@H](c3ccccc3)OC(=O)[C@H]1[C@@H]2C(=O)NC[C@H](O)c1ccccc1`: the z-score was -0.332 in [1]; 0.754 in test [2]; 0.349 in [3]; -0.991 in test [4]; -2.39 in [5]; -0.32 in test [6]. For the same compound, the z-score in test [7] was 0.988 (inactive); in test [8], 0.199; in [9] it was -0.864; in test [10] it was -1.16 (inactive).
On to `COc1ccc([Si](C)(C)[C@@H]2[C@@H](CCO)O[C@]3(C(=O)N(Cc4ccccc4)c4ccc(N5CCCCC5=O)cc43)[C@H]2C)cc1`, for which the z-score in test [1] is -0.887; in test [2], 2.07; in [3] it was -1.02; in [4] it was -1.58; in test [5] it was -4.08; in test [6] it was 0.311. Moreover, the z-score in test [7] is -0.258 (inactive); in test [8] it was -0.776; in [9], -0.786; in [10] it was -1.88 (inactive).
Regarding `[N-]=[N+]=Nc1ccccc1[C@H]1OC(c2ccc(OCCCO)cc2)=N[C@@]1(Cc1ccccc1)C(=O)NCc1ccccc1`, the z-score in test [1] was -1.16; in test [2] it was 0.491; in test [3], -1.07; in test [4], -1.04; in test [5], -3.84; in [6], 0.671. Besides, the z-score in test [7] was -1.17 (inactive); in test [8], -1.16; in [9], -2.17; in [10], -1.56 (inactive).
Regarding `C=C[C@H](C)[C@H](OC(=O)Nc1ccc(SC)cc1)c1ccc(O)c2ccccc12`, the z-score is -0.561 in [1]; -0.557 in test [2]; -1.51 in [3]; -2.74 in test [4]; -3.78 in test [5]; -3.16 in test [6]. Further, the z-score in test [7] was -0.818 (inactive); in [8], -0.939; in [9] it was -1.51; in test [10], -1.12 (inactive).
With `C=C(C)[C@@H]1CC=C(C(O)C2C=CC3C(=O)N(C4CCCCC4)C(=O)C3N2Nc2ccc(OC)cc2)CC1` (stereo not given in full), the z-score in [1] was -0.447; in test [2] it was -1.46; in test [3] it was 0.319; in [4], 0.0801; in [5] it was -0.0663; in test [6], -0.227. In addition, the z-score in test [7] was -0.836 (inactive); in test [8] it was -0.393; in test [9], -1.4; in test [10], 0.784 (inactive).
